# Assay results reported in PubChem BioAssay (NCI).
# Compounds without any hit were thinned out: in the full panel of roughly 83,000, 20% have a hit.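 Testing used 96-well plates and a 48-hour single-concentration exposure. Example: -40 means 40% of the starting cells died.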 Active and inactive are the calls of the source. Rule for the calls: active = growth percent below 10; inactive = the rest.
# Test system: A549/ATCC NSCLC
# Assay: NCI-60 one-dose screen, 48 h (100 = growth as untreated, 0 = no growth, -100 = all killed)
# Settings: 10 µM unless noted
row,SMILES,growth
1,COC(=O)c1sccc1-c1cc(O)c(C(=O)Nc2ccccc2)s1,91.5% (inactive)
2,O=C(C1=Cc2cc3ccccc3n2Cc2cnnn21)c1ccc(F)cc1,96.3% (inactive)
3,Cc1cccc(N2C(=O)/C(=C/C(Cl)=C/c3ccc([N+](=O)[O-])cc3)SC2=S)c1C,22.6% (inactive)
4,CS(=O)/C(C#N)=C\C=C\c1cccc(Cl)c1 (centres undefined),20% (inactive)
5,CCOC(=O)/C=C1\S/C(=N\Nc2cc(=O)[nH]c3ccc(Br)cc23)N(c2ccccc2)C1=O,103% (inactive)
6,Cc1ccc2nc(-c3ccc(C(=O)N/N=C/c4ccc([N+](=O)[O-])cc4)cc3)[nH]c2c1,106% (inactive)
7,COc1ccc(/C=C/C(c2cc(OC)c(OC)c(OC)c2)n2cncn2)cc1O (centres undefined),40.1% (inactive)
8,CCCCCCCCCCCCCCCCCCOc1ccccc1CC(=O)NCC[N+](C)(C)C,40.8% (inactive)
9,CCOC(=O)c1c(C)nc2ccccc2c1/C=C/c1ccc(F)cc1,57.7% (inactive)
10,N#Cc1c(-c2ccccc2)cc(-c2ccccc2)n(CCCCC(=O)NO)c1=O,41.7% (inactive)
11,COc1cc(Cc2cc(OC)c(O)c(OC)c2)cc(OC)c1O,84.1% (inactive)
12,COc1cc(/C=C/c2cc(/C=C/c3ccc(O)c(OC)c3)n(C(=O)Nc3ccc(Cl)cc3)n2)ccc1O,4.03% (active)
13,NS(=O)(=O)c1ccc(C(=O)NN2C(=O)c3ccccc3C2=O)cc1,110% (inactive)
14,CS(=O)(=O)c1ccc(-c2nc3ccccc3n2CC(=O)N/N=C/c2ccccc2)cc1,97.2% (inactive)
